Test [1] in a line: anti-His antibody binders, primary screen, artefact control for SMM control protein annotation, biochemical, small-molecule microarray, 635 nm fluorescence (AID 1128).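 Further: score merges feature fluorescence with signal-to-noise for each printed compound spot.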 The conditions noted are these: anti-His Alexa647 antibody binding, higher = more signal.
For test [2], the system named is Human papillomavirus type 1a E7 protein (residues 1-88). The test is described as follows: HPV1a E7 small-molecule binders, primary screen, biochemical, small-molecule microarray, residues 1-88, 635 nm (AID 1129). The conditions noted are these: small-molecule microarray binding, fluorescence 635 nm; higher = more signal.
Test [3] has as its target Focal adhesion kinase 1 (Homo sapiens) (UniProt Q05397). The test is described as follows: small-molecule microarray binders of FAK, primary screen, biochemical, 635/667 nm fluorescence, BSA, DTT (AID 1130).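 Further: composite of spot emission at 667 nm and signal to noise over triplicate slides.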 The note with it: PTK2 binding, 635 nm fluorescence, higher = more signal.
Test [4] relates to Fibrinogen (Alexa647-labelled). The test is described as follows: fibrinogen binders on compound microarrays, profiling panel, artefact control for SMM control-protein annotation, biochemical, small-molecule microarray, 635/667 nm fluorescence (AID 1131).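 Further: z-score merges 667 nm fluorescence with per-spot signal-to-noise over triplicate slides.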 The note with it: fibrinogen-A647 binding fluorescence, higher = more signal.
For test [5], the target named is Follistatin (Homo sapiens) (UniProt P19883). The test is described as follows: follistatin binders on small-molecule microarrays, primary screen, biochemical, small-molecule microarray, 635/667 nm fluorescence (AID 1132). The note with it: FST binding, 635 nm fluorescence, higher = more signal.
The target in test [6] is Fibroblast growth factor 2 (Homo sapiens) (UniProt P09038). The test is described as follows: FGF2 binders on small-molecule microarrays, primary screen, biochemical, small-molecule microarray, 635/667 nm fluorescence (AID 1133). The note with it: small-molecule microarray binding, FGF2, fluorescence 635/667; higher = more signal.
Test [7] can be described thus: mitochondrial membrane potential change in A549 cells, profiling panel, cell-based, JC-1 fluorescence, basal, 24 h, 100 nL (AID 1138).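 Further: A549 lung adenocarcinoma cells under basal conditions with no added stimulus; test concentration not given here.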 The conditions noted are these: higher = more signal.
A further test has as its system Lefty1. The test is described as follows: Lefty1 binders on small-molecule microarrays, primary screen, biochemical, small-molecule microarray, 635/667 nm fluorescence (AID 1139). The conditions noted are these: small-molecule microarray binding, fluorescence 635/667; higher = more signal.
The subject of test [8] is wheat germ agglutinin (Triticum aestivum), Alexa647-labelled. The test is described as follows: wheat germ agglutinin binders on compound microarrays, profiling panel, artefact control for SMM control-protein annotation, biochemical, small-molecule microarray, 635/667 nm fluorescence (AID 1140).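 Further: score merges 667 nm feature emission with signal to noise over triplicate slides.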 The conditions noted are these: WGA-A647 binding, 635 nm fluorescence, higher = more signal.

Test [9] has as its target Luciferin 4-monooxygenase (Photinus pyralis) (UniProt P08659). The test is described as follows: firefly luciferase enzyme inhibitors, primary screen, biochemical, luminescence, purified enzyme, 2006 set (AID 1141).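 Further: cell-free assay with purified firefly luciferase at 100 ng per well in PBS; test concentration not given here.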 The note with it: SteadyGlo luminescence, 30 min, higher = more signal, called active from +8 up or from −8 down.
Test [10] concerns Wnt5a (protein binding on small-molecule microarray). The test is described as follows: Wnt5a binders on small-molecule microarray, primary screen, biophysical, 635/667 nm fluorescence (AID 1142).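 Further: fluorescence read at 667 nm with signal to noise per printed feature.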 The conditions noted are these: 635 nm fluorescence, higher = more signal.
Test [11] can be described thus: cell viability in Huh7 cells, primary screen, cytotoxicity control for HCV replication inhibitor project, CellTiter-Glo luminescence, basal, 48 h (AID 1143).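 Further: Huh7 hepatoma cells carrying a hepatitis C replication reporter with no stimulus; test concentration not given here.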 The conditions noted are these: Huh7 HCV replicon, higher = more signal, called active from +8 up or from −8 down. (In general: In ATP-based viability assays light output follows the ATP content of the culture.)

The nature of test [12]: P. aeruginosa biofilm formation inhibitors, primary screen, PAO1 strain, BacTiter-Glo luminescence, LB-PBS (AID 1144). The note with it: 12 h, higher = more signal.
Test [13] is described as follows: CREB reporter modulators without forskolin, primary screen, cell-based, PC12, CRE-LacZ reporter, unstimulated (AID 1145). The conditions noted are these: no forskolin, luminescence, 4.5 h, higher = more signal, called active from +8 up or from −8 down.
Test [14] is described as follows: CREB reporter modulators under forskolin, primary screen, cell-based, PC12, CRE-LacZ reporter, forskolin-stimulated (AID 1146).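 Further: PC12 cells with 6xCRE LacZ reporter stimulated by forskolin 10 µM; beta-galactosidase reporter signal reflecting CREB driven transcription.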 The conditions noted are these: luminescence, 4.5 h, higher = more signal, called active from +8 up or from −8 down.
Test [15] addresses Streptavidin (Streptomyces avidinii) (UniProt P22629). The test is described as follows: streptavidin binders on small-molecule microarray, primary screen, artefact control for SMM compound annotation, biophysical, 635/667 nm fluorescence (AID 1147).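 Further: signal reflects streptavidin binding to arrayed compounds as a control protein.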 The note with it: streptavidin binding, higher = more signal.
Test [16] is described as follows: small-molecule binders of probe aInhba, primary screen, biochemical, small-molecule microarray, 635/667 nm fluorescence (AID 1148).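 Further: score merges 667nm spot fluorescence with signal-to-noise for antibody binding to printed compounds.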 The note with it: higher = more signal.
In test [17] the target is Torsin-1A (Homo sapiens) (UniProt O14656). The test is described as follows: torsin A binders from cell lysate, primary screen, small-molecule microarray, wild-type, 635/667 nm (AID 1149). The conditions noted are these: COS7 hTOR1A-WT lysate, 635 nm fluorescence, higher = more signal.
Test [18] shares this target. The test is described as follows: small-molecule binders of mutant TOR1A in lysate, primary screen, cell lysate, small-molecule microarray, COS7 lysate, 635/667 nm fluorescence (AID 1150).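 Further: score pools 667 nm emission and signal to noise measuring lysate protein binding.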 The note with it: COS7 hTOR1A mutant lysate, 635 nm fluorescence, higher = more signal.
The subject of test [19] is Sonic hedgehog protein (Shh). The test is described as follows: small-molecule binders of Shh protein, primary screen, biochemical, small-molecule microarray, 635/667 nm fluorescence (AID 1151).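 Further: Shh protein binding to compounds spotted on small-molecule microarray slides; score combines spot fluorescence intensity with signal-to-noise across triplicate slides.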 The conditions noted are these: small-molecule microarray binding, 635 nm fluorescence; higher = more signal.

Activity calls are given as the source filed them. Unless noted, how the calls were made is not given here.

Sequence of Streptavidin (Streptomyces avidinii) (P22629 whole entry, looked up): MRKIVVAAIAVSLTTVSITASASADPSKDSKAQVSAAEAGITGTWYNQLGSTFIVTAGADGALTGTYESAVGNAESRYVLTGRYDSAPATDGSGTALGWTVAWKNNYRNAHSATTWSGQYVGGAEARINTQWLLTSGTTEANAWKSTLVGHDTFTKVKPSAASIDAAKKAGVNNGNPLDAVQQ
Sequence of Torsin-1A (Homo sapiens) (O14656 whole entry, looked up): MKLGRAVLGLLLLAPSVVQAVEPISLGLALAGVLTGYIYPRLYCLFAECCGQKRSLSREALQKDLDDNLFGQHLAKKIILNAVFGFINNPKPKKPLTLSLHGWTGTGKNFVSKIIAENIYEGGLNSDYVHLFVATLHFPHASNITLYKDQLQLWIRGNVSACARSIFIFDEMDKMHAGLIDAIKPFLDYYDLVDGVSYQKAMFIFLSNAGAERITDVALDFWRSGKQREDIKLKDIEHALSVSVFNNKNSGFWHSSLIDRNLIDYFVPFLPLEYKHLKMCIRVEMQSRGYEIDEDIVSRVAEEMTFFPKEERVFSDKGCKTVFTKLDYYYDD
Sequence of Follistatin (Homo sapiens) (P19883 whole entry, looked up): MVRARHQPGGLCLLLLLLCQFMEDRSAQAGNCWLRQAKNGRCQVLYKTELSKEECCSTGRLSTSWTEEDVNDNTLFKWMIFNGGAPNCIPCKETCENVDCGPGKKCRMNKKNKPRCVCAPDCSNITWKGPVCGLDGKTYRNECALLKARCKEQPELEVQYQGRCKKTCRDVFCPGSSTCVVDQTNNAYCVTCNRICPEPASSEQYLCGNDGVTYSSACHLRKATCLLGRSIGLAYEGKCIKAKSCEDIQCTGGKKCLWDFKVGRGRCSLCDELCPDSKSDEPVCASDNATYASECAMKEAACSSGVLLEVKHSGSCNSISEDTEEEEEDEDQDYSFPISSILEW
Sequence of Luciferin 4-monooxygenase (Photinus pyralis) (P08659 whole entry, looked up): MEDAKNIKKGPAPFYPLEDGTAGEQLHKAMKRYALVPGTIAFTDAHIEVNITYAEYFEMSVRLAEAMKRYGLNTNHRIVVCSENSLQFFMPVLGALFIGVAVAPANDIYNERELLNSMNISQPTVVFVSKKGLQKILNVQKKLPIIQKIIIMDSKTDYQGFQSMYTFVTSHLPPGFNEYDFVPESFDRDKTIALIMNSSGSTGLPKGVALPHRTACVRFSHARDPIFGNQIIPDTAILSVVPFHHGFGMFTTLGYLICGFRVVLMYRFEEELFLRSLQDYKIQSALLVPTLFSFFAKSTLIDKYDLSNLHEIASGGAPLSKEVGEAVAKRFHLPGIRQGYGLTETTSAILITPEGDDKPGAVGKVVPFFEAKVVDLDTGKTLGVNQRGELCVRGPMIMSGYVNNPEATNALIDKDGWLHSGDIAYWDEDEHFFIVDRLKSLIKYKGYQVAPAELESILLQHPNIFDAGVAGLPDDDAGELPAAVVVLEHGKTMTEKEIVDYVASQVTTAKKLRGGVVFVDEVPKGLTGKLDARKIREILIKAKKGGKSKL
Sequence of Fibroblast growth factor 2 (Homo sapiens) (P09038 whole entry, looked up): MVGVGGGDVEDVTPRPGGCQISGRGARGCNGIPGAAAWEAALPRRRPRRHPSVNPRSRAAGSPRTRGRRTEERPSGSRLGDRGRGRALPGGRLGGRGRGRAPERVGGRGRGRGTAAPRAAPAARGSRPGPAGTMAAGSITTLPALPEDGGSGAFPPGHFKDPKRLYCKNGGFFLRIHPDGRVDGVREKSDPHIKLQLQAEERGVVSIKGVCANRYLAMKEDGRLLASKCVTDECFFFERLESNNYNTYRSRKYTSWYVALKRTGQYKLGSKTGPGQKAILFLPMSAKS
Sequence of Focal adhesion kinase 1 (Homo sapiens) (Q05397 whole entry, looked up): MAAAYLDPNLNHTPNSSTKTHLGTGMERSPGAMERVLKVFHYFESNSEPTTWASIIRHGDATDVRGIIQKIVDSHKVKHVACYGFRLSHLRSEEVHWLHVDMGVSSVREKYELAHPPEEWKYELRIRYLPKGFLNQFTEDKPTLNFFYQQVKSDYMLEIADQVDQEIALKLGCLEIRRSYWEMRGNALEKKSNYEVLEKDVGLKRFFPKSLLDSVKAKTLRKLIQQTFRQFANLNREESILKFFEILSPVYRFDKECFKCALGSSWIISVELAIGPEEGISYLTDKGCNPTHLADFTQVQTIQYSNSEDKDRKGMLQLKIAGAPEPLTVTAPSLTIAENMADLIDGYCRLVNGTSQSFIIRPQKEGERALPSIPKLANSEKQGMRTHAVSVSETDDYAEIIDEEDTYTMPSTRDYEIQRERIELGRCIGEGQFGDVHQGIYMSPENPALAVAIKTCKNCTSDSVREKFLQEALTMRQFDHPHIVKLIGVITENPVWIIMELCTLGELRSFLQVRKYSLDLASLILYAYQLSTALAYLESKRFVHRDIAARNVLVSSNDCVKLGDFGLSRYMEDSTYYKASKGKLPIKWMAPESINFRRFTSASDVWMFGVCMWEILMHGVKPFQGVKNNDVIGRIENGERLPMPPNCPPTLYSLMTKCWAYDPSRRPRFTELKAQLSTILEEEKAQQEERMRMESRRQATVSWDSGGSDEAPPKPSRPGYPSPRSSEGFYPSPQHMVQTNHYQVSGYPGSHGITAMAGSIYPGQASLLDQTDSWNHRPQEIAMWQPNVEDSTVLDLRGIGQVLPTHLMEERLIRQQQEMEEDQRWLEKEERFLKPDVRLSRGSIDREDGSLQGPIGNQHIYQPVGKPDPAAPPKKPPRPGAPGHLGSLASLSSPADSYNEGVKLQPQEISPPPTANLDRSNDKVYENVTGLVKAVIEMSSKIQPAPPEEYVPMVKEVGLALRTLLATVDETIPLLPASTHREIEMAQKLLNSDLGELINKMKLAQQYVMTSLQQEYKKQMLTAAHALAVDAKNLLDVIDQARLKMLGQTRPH

In the case of `COC(=O)[C@@]1(Cc2ccc(OC)cc2)[C@H]2c3cc(C(=O)N4CCCC4)n(Cc4ccc(OC)c(OC)c4)c3C[C@H]2CN1C(=O)c1ccccc1`, the composite z-score in test [1] came to 2.04; in [2], 1.22; in [3], 0.343; in test [4], 0.607; in test [5], 1.37; in test [6], 0.515. For the same molecule, the composite z-score came to 0.724 with Lefty1; 0.742 in [8]; 0.753 in test [10]; 2.03 in [15]; 0.955 in test [16]; 0.201 in the test with Torsin-1A (Homo sapiens) [17]. Besides, the composite z-score with Torsin-1A (Homo sapiens) [18] was 0.695; in test [19], 0.464. Also, the z-score in test [7] is 1.58; in [9], 2.16 (inactive); in test [11] it was -2.2 (inactive); in test [12], -0.139 (inactive); in [13] it was 0.959 (inactive); in test [14], -0.265 (inactive).
Take `COCCCN1C(=O)[C@@]2(Cc3ccccc31)c1ccccc1C(=O)N(Cc1ccccc1C(F)(F)F)[C@H]2c1ccc(CO)cc1`: the composite z-score in test [1] is -0.169; in test [2], 0.439; in test [3], 0.521; in [4], -0.371; in test [5], 1.26; in test [6] it was 1.14. Also, the composite z-score is 0.469 in the test on Lefty1; 0.101 in test [8]; 0.16 in [10]; 0.147 in [15]; 0.331 in test [16]; -0.0888 in the test with Torsin-1A (Homo sapiens) [17]. Besides, the composite z-score with Torsin-1A (Homo sapiens) [18] was -0.0875; in test [19] it was 0.498. Besides, the z-score is 0.317 in test [7]; -0.259 (inactive) in test [9]; 0.287 (inactive) in test [11]; -0.169 (inactive) in [12]; -0.581 (inactive) in test [13]; 0.255 (inactive) in test [14].
Take `CC(=O)n1cc(C(O)C2C=CC3C(=O)N(C)C(=O)C3N2Nc2ccccc2)c2ccccc21` (stereo not given): the composite z-score worked out at 1.88 in [1]; 1.11 in [2]; 0.214 in test [3]; 0.898 in [4]; 1.12 in test [5]; 0.607 in test [6]. In addition, the composite z-score was determined as 0.859 with Lefty1; 0.809 in [8]; 0.19 in test [10]; 1.13 in test [15]; 0.246 in test [16]; 0.383 with Torsin-1A (Homo sapiens) [17]. Also, the composite z-score with Torsin-1A (Homo sapiens) [18] was found to be 0.606; in test [19], 1.04. For the same molecule, the z-score in test [7] is -0.0732; in test [9], 0.376 (inactive); in test [11], 1.08 (inactive); in test [12], -0.114 (inactive); in test [13], 0.0569 (inactive); in [14] it was -0.172 (inactive).
For `COc1ccc(C(=O)Nc2ccc(CN3C(=O)[C@@]4(O[C@@H](CCn5cc([C@H](O)c6ccccc6)nn5)[C@H]([Si](C)(C)c5ccc(OC)cc5)[C@H]4C)c4ccccc43)cc2)cc1`, the composite z-score in [1] was 0.848; in [2], -0.024; in [3], -0.103; in test [4] it was 0.579; in test [5], 0.836; in [6] it was -0.019. The composite z-score with Lefty1 is 0.526; in test [8] it was 0.376; in test [10], -0.0152; in test [15], 0.865; in [16] it was -0.0405; in the test with Torsin-1A (Homo sapiens) [17] it was 0.253. Further, the composite z-score worked out at 0.163 in the test with Torsin-1A (Homo sapiens) [18] and 1.51 in [19]. Moreover, the z-score in test [7] was 1.83; in test [9], -0.753 (inactive); in test [11] it was -3.46 (inactive); in [12], -0.576 (inactive); in test [13], 2.4 (inactive); in test [14], -1.04 (inactive).

Values taken from PubChem BioAssay.
